Test results as given in the supplement of paper PMC6555819.

What follows are sequences tested on FXR:RXRa (NR concentration 270 nM, RXRa partner concentration 90 nM) (assay: PBM binding z-score (relative to random genomic background probes); higher = stronger binding; sequences stand for … in GC…GCGATTGACAGCGTAGAATGAAGG).
Summary of the method: (§1)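 Ligand-free nuclear receptor dimers were bound for 1 h to custom Agilent 4×180K protein-binding microarrays. Detection used antibodies against each partner (one per run). Binding z-scores rest on regression-normalized fluorescence, with random background probes as the reference.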

Row | Sequence | PBM binding z-score
1 | ATCGAAAGGTGGTGAGGTGAGTATACAGAAAGGC | 0.483
2 | CATGCTAGGTCAATGGTCAGCTAAAGCAGCTCGC | 3.18
3 | TCTCGGAGGACACGAAAGGCCAGAGCTCGACATC | 0.554
4 | AGAACGAGGTCAATGAGTTGATAGCACGGGTGGC | 7.39
5 | CCTTACGGGTCACGAGGTTCTAGCACGACGAGCG | 6.53
6 | CTCGAAAGGTCGGTTCAGGTGAGTATACGGATAA | 2.48
7 | CCTACTGGGCCATTTAGAGGTCATTGATCATATG | 2.82
8 | CGTCCAAGGACAGAGAGGTCAGTGAATGCCGAGT | 1.59
9 | ACAGACAGGTGAGTGAAGGTAAATCAGCTGGACG | 0.263
10 | CGTCCAAGGTGAAAGGTCAGTGAAGAGATGACGG | 4.63
11 | CAAACTAGGTCACAGAGGTCATAGTCCGTGCGTA | 6.73
12 | TAGCCTAGGTCATGGGTCAGTATACCACGCGAAC | 5.1
13 | AACTCTAGGTAAGACTCAGTTCAGTGAAGAACGC | -0.314
14 | TTAATGAGGTTATAAGATCAGGGAACGTTGCAAA | 1.87
15 | CGAACGAGGGCATGAGTTGATAGAAAATGCCGAT | 0.363
16 | CAAACTAGGTCACGAAAGCTCAAAGTCGAATGAC | 4.45
17 | CAAACTAGGTCACTGAGGTCAAAGTCCGTGCGTA | 6.44
18 | CCTTACGGGTCACGAGGTTTTAGCACGACGAGCG | 6.33

The sequences below were run on LXRa:RXRa (NR concentration 270 nM, RXRa partner concentration 90 nM) in the same assay as above.
Summary of the method: as §1

Row | Sequence | PBM binding z-score
19 | CCGACTGGGCCAAGGTCATTGATCAGTCAAAGCA | 2.76
20 | CAAACTAGGTCACGCAAGGTCAAAGTCGAATGAC | 7.71
21 | GCTGCTACGTCAGGTTGGTCAGCTAACGGGTACG | -0.646
22 | TCTCGGAGGACAAGAAAGGTCAGAGCTCGACATC | 3.41
23 | ACAATGAGGTTATACGTAGATCAGGGAAGAAAGT | 2.12
24 | GCGACTGGGGCAAAGCAGGTGACCATAAGGTTGG | -0.7
25 | ACCGAAAGGTCGAGGTGAGTATAGAGAAAGGGAA | 3.23
26 | ATACCAAGGCGATCGTGAGGTCGTTGATACTAAC | 0.195
27 | TCAGACAGGTGAAGGTAACTCACGTACGCAGTCG | 2.26
28 | TCATATAAGTAAAGGTGAAAGTCGAACGATATGA | 1.25
29 | CGAACTAGGTTATCCAGGACAGTGAATACATTGA | 0.403
30 | GGAACGAGGGCAAGTTGATAGCCGAGTTTGATGG | 0.357
31 | CGAATTAGGTCATCCAGGACAGTGAATACATTGA | 3.32
32 | TGAATGAGGTTATAAGATCAGGGGACGTTGCAAA | 1.51
33 | ATATGTAGGTTAGCGGGTCATTCAGTTTGCGCAT | 2.27
34 | GCTTACGGGTCAAAGGTTATAGCGTGAATAGAAT | 5.66
35 | CAGCCTAGGTCAGGTCCAGTATAGGAGGAACGTT | 0.851
36 | ACTATAAGTTGACTTAGGGCAACCGATACGACGC | 0.919
37 | ATCTTTAGGTAAAGATAGTTCAGTGAATGCAAAT | 4.41
38 | TCTGATAGGTCAACGATGGTCAGCTAATCTGCTA | 4.83

Row | Sequence | PBM binding z-score
39 | TAGCCTAGGTCATGCGGGCCAGTTTAGTGTCGGC | 3.15
40 | GCGACTGGGGCAAAGCAGCTTACCATAAGGTTGG | -0.965
41 | ATCGAAAGGTGGTGAGGTGAGTATACAGAAAGGC | 0.31
42 | CATGCTAGGTCAATGGTCAGCTAAAGCAGCTCGC | 2.65
43 | TCTCGGAGGACACGAAAGGCCAGAGCTCGACATC | -0.137
44 | AGAACGAGGTCAATGAGTTGATAGCACGGGTGGC | 5.21
45 | CCTTACGGGTCACGAGGTTCTAGCACGACGAGCG | 4.22
46 | CTCGAAAGGTCGGTTCAGGTGAGTATACGGATAA | 1.92
47 | CCTACTGGGCCATTTAGAGGTCATTGATCATATG | 4.87
48 | CGTCCAAGGACAGAGAGGTCAGTGAATGCCGAGT | 1.6
49 | ACAGACAGGTGAGTGAAGGTAAATCAGCTGGACG | -0.325
50 | CGTCCAAGGTGAAAGGTCAGTGAAGAGATGACGG | 4.11
51 | CAAACTAGGTCACAGAGGTCATAGTCCGTGCGTA | 6.13
52 | TAGCCTAGGTCATGGGTCAGTATACCACGCGAAC | 4
53 | AACTCTAGGTAAGACTCAGTTCAGTGAAGAACGC | -0.0738
54 | TTAATGAGGTTATAAGATCAGGGAACGTTGCAAA | 1.75
55 | CGAACGAGGGCATGAGTTGATAGAAAATGCCGAT | 0.324
56 | CAAACTAGGTCACGAAAGCTCAAAGTCGAATGAC | 3.66
57 | CAAACTAGGTCACTGAGGTCAAAGTCCGTGCGTA | 5.9
58 | CCTTACGGGTCACGAGGTTTTAGCACGACGAGCG | 4.19
